Results reported in PubChem BioAssay (NCATS).
Results filed as inconclusive are left out. The call rests on the fitted dose curve; in most records, active means well fitted inhibition curve with a large enough effect; inconclusive means small, poorly fitted or top-dose-only effect; inactive means no such curve, though single readings can be large or run the other way. Peptide text beside a SMILES is read from it. * marks the point of attachment. Hexanoyl = CCCCCC(=O)*

molecular target: Nuclear receptor subfamily 1 group I member 3 (Homo sapiens) (UniProt Q14994); test: qHTS for Constitutive Androstane Receptor (CAR) Antagonist screened against the NCATS CANVASS Library (AID 1347372); details: HepG2-hCAR-CYP2B6 luciferase, CITCO-stimulated antagonist mode; series mostly up to 46.1 µM; activity change, negative = inhibition: at the top concentration;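 further: cells stimulated with 50 nM CITCO agonist so inhibition reflects antagonism; luciferase from CYP2B6 promoter reporter driven by hCAR in HepG2 cells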
Sequence (Q14994 whole entry, looked up): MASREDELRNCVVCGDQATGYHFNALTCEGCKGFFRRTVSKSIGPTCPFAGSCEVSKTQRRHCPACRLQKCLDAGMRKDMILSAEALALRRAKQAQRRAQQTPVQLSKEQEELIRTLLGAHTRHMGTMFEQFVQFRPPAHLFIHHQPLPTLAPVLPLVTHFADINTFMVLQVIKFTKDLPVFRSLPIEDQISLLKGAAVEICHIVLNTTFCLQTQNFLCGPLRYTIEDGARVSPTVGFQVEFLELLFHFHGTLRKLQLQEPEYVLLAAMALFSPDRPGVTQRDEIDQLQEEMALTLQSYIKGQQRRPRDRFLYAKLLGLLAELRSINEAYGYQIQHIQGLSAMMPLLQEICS
Procedure, shortened: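 Cells were seeded and left 4hr to attach, then received compound at 11 concentrations and 50 nM CITCO. Following 24hr incubation, fluorescence viability and luciferase luminescence were read sequentially.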
On the % scale 0 is the no-effect control and ±100 the full control effect.

Activity change, negative = inhibition, inactive:
COC(=O)c1cccc2oc(-c3cccc4oc(-c5c(C)cccc5O)nc34)nc12 135%, C[C@@]12CCC[C@@](C)(C(=O)OP(=O)(O)OC[C@H]3O[C@@H](n4cnc5c(N)ncnc54)[C@H](O)[C@@H]3O)[C@H]1C[C@@H](O)[C@@]13C[C@@H](CC[C@@H]21)[C@](C)(O)C3 3.85%, CCC(C)=C1OC(=O)[C@H](C)[C@H](O)[C@H](Cc2cccnc2)NC(=O)C(NC(=O)c2ncccc2O)C(C)OC1=O (some centres undefined) -5.04%, C[C@@]12CCC[C@@](C)(C(=O)O)[C@H]1CC[C@@]13C[C@@H](CC[C@H]12)[C@](C)(O)C3 -6.03%, O=C1OC(CCO)c2cccc(O)c21 (centres undefined) 2.62%, C=C1C[C@]23C=CC(=O)[C@@](C)(CCCC(C)C(=O)N[C@@H](CO)C(=O)O)[C@@H]2C[C@@H]1CC3 (some centres undefined) 6.19%, COc1cc2ccc(=O)oc2c(O)c1O[C@@H]1O[C@H](CO)[C@@H](O)[C@H](O)[C@H]1O 12.9% [at 27.5 µM], C/C(=C\[C@@H](C)CC/C=C/CC/C=C/C(=O)O)[C@@H](O)[C@H](C)C(=O)CCCC1CC(=O)NC(=O)C1 -10.7%, CO[C@@H](C[C@@H](C)[C@@H](O)/C=C/C=C/CNC(=O)C(C)(C)[C@H](O)\C(C)=C/C=C\C=C\Cc1cnco1)[C@]1(O)[C@@H](C)C(=O)N(C)[C@@]12COC2=O -10.5%, O=C1CC(c2ccc(O)cc2)Oc2cc(O)cc(O)c21 (centres undefined) 68.8%, O=C1CC(c2ccc(O)cc2)Oc2cc(O)ccc21 (centres undefined) 54.2%, CN1CC[C@@]23c4ccccc4N[C@@H]1[C@@]21CCN(C)[C@@H]3Nc2ccccc21 4.44%, C[C@@]12CCC[C@@](C)(C(=O)O)[C@H]1C[C@@H](O)[C@@]13C[C@@H](CC[C@@H]21)[C@](C)(O)C3 2.36%, O=Cc1ccc2n1C[C@]1(OC2)O[C@H](CO)[C@@H](O)[C@@H]1O -0.282%, C=C[C@@]1(C)CC[C@@H]([C@H](C)C(C)=O)O1 4.16%, C/C=C(/CO)C(=O)O[C@@H]1[C@H](O)[C@@H](C(=O)OC)O[C@@H]2C[C@H]3OC(n4cnc5c(N)ncnc54)[C@H](OC)[C@H]3O[C@@]12O (some centres undefined) 28.3%, C/C=C/[C@H]1[C@H]2C(=O)c3c(O)c(C)c(O)c(C)c3[C@]1(C(=O)O)C(=O)C=C2C 0.471%, C[C@@]12C[C@@H](C[C@@H]3C(=O)O[C@@H](c4ccoc4)[C@H](OC(=O)c4ccccc4)[C@@H]31)OC2=O -2.33%, C=C1CCC2C(C)(C(=O)O)CCC(CC/C(C)=C/C(=O)NC(CCC(N)=O)C(=O)O)[C@@]2(C)C1 (some centres undefined) 14%, C=C1[C@@]2(C)CC3C4(C)CCC(O)C(C)(C)C4CCC3(C)[C@]1(C(=O)OC)C(=O)C(C)(O)C2=O (some centres undefined) -9.65%, CC(C)=CCC[C@]1(C)[C@H]2CC(=O)[C@@]3(CO3)[C@@H]1C2 9.61%, CCCCCC(=O)N[C@@H](CC(C)C)C(=O)N[C@H](C=O)CCC(=O)O (Hexanoyl-Leu-Glu-aldehyde) 2.97%, COc1ccc([C@@H]2c3cc4c(cc3C(=O)C(C)C2C)OCO4)cc1OC (some centres undefined) 79.7%, CC1(C)CC[C@]2(CO)CC[C@]3(C)C(=CCC4[C@@]5(C)CC[C@H](O)C(C)(C)C5CC[C@]43C)C2C1 (some centres undefined) -4.03%
